{"source": "PubChem BioAssay AID1851", "about": "(National Center for Advancing Translational Sciences (NCATS), 2009)", "note": "Among all 16,000 compounds or so, about 2,600 (16%) were called active. Inconclusive results (about 20%) are left out. The list is a sample of the results. Values without a mark were called inactive. Calls follow the shape of the dose curve; as a rule, active = well fitted curve in the direction sought with a large enough effect; inconclusive = small, poorly fitted or top-dose-only effect, or effect the other way; inactive = no such curve, though single readings can be large or run the other way. Numbered stars: 1 amine (or outer) side, 2 acyl side, 3 side chain; on linkers, the order of the positions; unused ones are H or OH. Bridge positions count the residues as written; N and C are the ends. Square brackets hold non-standard residues; d marks the D form. Peptide text beside a SMILES is read from it. I, II: the chains in the order shown. Actinocin(9to1) = Cc1c2oc3c(C)ccc(C(=O)[*:1])c3nc-2c(C(=O)[*:2])c(N)c1=O; aThr = C[C@H](O)[C@H](N)C(=O)O; NMeV = CN[C@H](C(=O)O)C(C)C; Sar = CNCC(=O)O"}
{"molecular_target": "Cytochrome P450 2D6 (Homo sapiens) (UniProt P10635)", "sequence (P10635 whole entry, looked up)": "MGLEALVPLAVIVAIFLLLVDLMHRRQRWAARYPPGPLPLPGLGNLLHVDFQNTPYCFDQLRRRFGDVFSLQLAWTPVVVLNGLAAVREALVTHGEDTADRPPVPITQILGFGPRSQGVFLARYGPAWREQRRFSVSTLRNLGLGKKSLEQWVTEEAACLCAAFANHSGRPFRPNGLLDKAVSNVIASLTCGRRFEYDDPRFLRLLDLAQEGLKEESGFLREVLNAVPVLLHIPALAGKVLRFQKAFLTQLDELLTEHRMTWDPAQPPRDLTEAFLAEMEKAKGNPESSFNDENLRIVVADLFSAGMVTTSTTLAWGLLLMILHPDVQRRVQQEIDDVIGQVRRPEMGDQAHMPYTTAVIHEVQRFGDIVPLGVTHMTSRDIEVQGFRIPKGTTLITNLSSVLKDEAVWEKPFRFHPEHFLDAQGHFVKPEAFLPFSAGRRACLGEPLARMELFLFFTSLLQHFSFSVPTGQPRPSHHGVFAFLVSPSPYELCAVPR", "assay": "Cytochrome panel assay with activity outcomes; as to activity, negative = inhibition: % is scaled to controls: 0 for no effect and ±100 for the full control effect", "details": "recombinant CYP, pro-luciferin dealkylation, luminescence, p450-cyp2d6; series mostly up to 57.1 µM"}
{"smiles": "CN(C)C(=O)CCc1nc(-c2ccc(C(C)(C)C)cc2)no1", "AC50": "inactive"}
{"smiles": "Cc1[nH]nc(-c2ccc(OCc3cnn(-c4ccccc4)c3)cc2O)c1Oc1ccc(F)cc1", "AC50": "7.08 µM (active)"}
{"smiles": "O=C(O)Cc1cc(I)c(Oc2ccc(O)c(I)c2)c(I)c1", "AC50": "inactive"}
{"smiles": "C[C@H](O/N=C1/[C@H]2O[C@@H]2[C@@H](O)[C@H]2[C@H]1CCn1c(=O)n(-c3ccccc3)c(=O)n12)c1cn([C@H]2COC[C@H]2O)nn1", "activity, negative = inhibition": "-1.7% [at 11.4 µM]"}
{"smiles": "Cn1c(=S)c2[nH]c(SCc3cccnc3)nc2n(C)c1=O", "activity, negative = inhibition": "14% [at 11.4 µM]"}
{"smiles": "O=S(=O)(N/N=C\\c1cccn1-c1ccccc1)c1ccc2ccccc2c1", "AC50": "5.01 µM (active)"}
{"smiles": "CCOc1cc(C)c(S(=O)(=O)Nc2ccc3cn[nH]c3c2)cc1C", "AC50": "0.631 µM (active)"}
{"smiles": "CCOc1ccc(NC(=O)Cn2nnc(C(=O)NCc3ccccc3OC)c2N)cc1", "AC50": "inactive"}
{"smiles": "CS(=O)(=O)N1CCN(c2c(Cl)cccc2[N+](=O)[O-])CC1", "AC50": "inactive"}
{"smiles": "COc1ccc(C(=O)N2CCC3(CCN(Cc4cc(C(F)(F)F)cc(C(F)(F)F)c4)CC3)CC2)cc1", "AC50": "inactive"}
{"smiles": "COc1ccc(-c2nnc(-c3cccnc3)o2)cc1", "AC50": "inactive"}
{"smiles": "CN(C)Cc1ccccc1-c1cc(NCc2cccs2)ncn1", "AC50": "2 µM (active)"}
{"smiles": "CCCCNC(=O)C1C2C=CC3(CN(Cc4ccccc4Cl)C(=O)C13)O2", "note": "(stereo not given)", "AC50": "inactive"}
{"smiles": "CCOc1ccc(N2CC(C(=O)NCc3cccc(C)c3)CC2=O)cc1", "note": "(stereo not given)", "AC50": "inactive"}
{"smiles": "COC(=O)N1CCC2(CCCN(C(=O)Nc3cccc(F)c3)C2)CC1", "AC50": "inactive"}
{"smiles": "NC(=O)C(=O)O", "AC50": "inactive"}
{"smiles": "O=C(CN1CCCC1)N/N=C/c1ccc(-c2cccc(Cl)c2)o1", "AC50": "inactive"}
{"smiles": "COc1cccc(Cn2c(=O)c(-c3ccccc3)nc3cnc(N4CCN(C)CC4)nc32)c1", "AC50": "inactive"}
{"smiles": "Cc1cc(NC(=O)c2ccc(S(=O)(=O)N(C)C)cc2)n(-c2ccccn2)n1", "AC50": "inactive"}
{"smiles": "CC1CN(C(NC(=O)C(C)(C)C)C(Cl)(Cl)Cl)CC(C)O1", "note": "(stereo not given)", "AC50": "inactive"}
{"smiles": "CCOC(=O)CCCc1c[nH]c2ccccc12", "AC50": "17.8 µM (active)"}
{"smiles": "Cc1nnc(SCC(=O)N2CC(=O)Nc3ccccc32)n1Cc1ccccc1", "AC50": "inactive"}
{"smiles": "CCc1ccccc1OC[C@@H](O)CN[C@H]1CCCc2ccccc21", "AC50": "inactive"}
{"smiles": "O=c1c(-c2cccs2)nc2cnc(N3CCNCC3)nc2n1Cc1cccs1", "AC50": "inactive"}
{"smiles": "COc1ccc2nc(NCN3C(=O)c4ccccc4C3=O)sc2c1", "activity, negative = inhibition": "-19.6% [at 11.4 µM]"}
{"smiles": "CCCCn1c(=N)n(CC(=O)c2ccco2)c2ccccc21", "AC50": "0.708 µM (active)"}
{"smiles": "CCC(=S)/C=C1\\Sc2ccc3ccccc3c2N1CCCS(=O)(=O)O", "AC50": "inactive"}
{"smiles": "COc1ccc(-n2c(=O)cnc3cnc(Oc4ccccc4)nc32)cc1", "AC50": "inactive"}
{"smiles": "c1ccc2c(c1)c1ccccc1n2Cn1c2ccccc2c2ccccc21", "activity, negative = inhibition": "-12.9% [at 11.4 µM]"}
{"smiles": "NC(=O)N1c2ccccc2C=Cc2ccccc21", "AC50": "inactive"}
{"smiles": "Cc1ccc(CCN2CC(C(=O)NCCN3CCOCC3)CC2=O)cc1", "note": "(stereo not given)", "AC50": "inactive"}
{"smiles": "CCc1nc2c(c(SC)nn2-c2ccccc2)c(N)c1C(=O)OC", "AC50": "inactive"}
{"smiles": "CC(NC(=O)c1ccccc1)c1nc2ccccc2n1Cc1ccccc1F", "note": "(stereo not given)", "AC50": "14.1 µM (active)"}
{"smiles": "Cc1c(C#N)c(=O)oc2ccc3ccccc3c12", "AC50": "inactive"}
{"smiles": "CCOC(=O)c1c(NC(=O)c2c(Br)cnn2C)c(C#N)nn1-c1ccccc1", "AC50": "inactive"}
{"smiles": "Clc1ccc(Sc2cc(N3CCOCC3)nc(-c3ccccc3)n2)cc1", "AC50": "inactive"}
{"smiles": "O=c1oc2cc(N=Cc3ccc4c(c3)OCO4)ccc2c2ccccc12", "activity, negative = inhibition": "4.96% [at 11.4 µM]"}
{"smiles": "CS(=O)(=O)N1CCC2(CC1)CN(C(=O)Nc1cccc(C#N)c1)C2", "AC50": "inactive"}
{"smiles": "CC(C)[C@@H](OCc1ccccc1)[C@H](C)/C=N\\OC[C@@H](O)[C@@H]1O[C@@H]2OC(C)(C)O[C@@H]2[C@H]1O", "activity, negative = inhibition": "15.3% [at 11.4 µM]"}
{"smiles": "COc1ccc2nc(N)sc2c1", "AC50": "inactive"}
{"smiles": "O=C(c1cccc(F)c1)N1CCC2(CC1)CN(c1ccc(-c3ccccc3)cc1)C2", "AC50": "inactive"}
{"smiles": "Cc1ccccc1OCCCN1CCCC1", "AC50": "14.1 µM (active)"}
{"smiles": "Cn1c(OCc2ccc3c(c2)OCO3)nc2c1c(=O)n(Cc1ccc(Cl)c(Cl)c1)c(=O)n2C", "AC50": "5.01 µM (active)"}
{"smiles": "Clc1ccc2c(N3CCC(CCC4CCN(c5ncnc6cc(Cl)ccc56)CC4)CC3)ncnc2c1", "AC50": "0.794 µM (active)"}
{"smiles": "Cc1c(NC(=O)CSc2nnc3c4ccccc4n(CCc4ccccc4)c3n2)c(=O)n(-c2ccccc2)n1C", "AC50": "inactive"}
{"smiles": "Cc1nc2ncnn2c(C)c1CCC(=O)NCc1ccccc1", "AC50": "inactive"}
{"smiles": "CCC(C)(C)n1nnnc1C(C(C)C)N(Cc1ccco1)Cc1cc2cc3c(cc2[nH]c1=O)OCO3", "note": "(stereo not given)", "AC50": "14.1 µM (active)"}
{"smiles": "Cn1c(CN2CCOCC2)nnc1SCc1ccccc1", "AC50": "inactive"}
{"smiles": "CC1(C)CC(=O)C(CCCN2C(=O)c3ccccc3C2=O)C(=O)C1", "AC50": "inactive"}
{"smiles": "C=CC[C@@H](C(=O)O)c1ccccc1", "activity, negative = inhibition": "1.94% [at 11.4 µM]"}
{"smiles": "CN1CCCC2(CCN(S(=O)(=O)c3ccccc3)CC2)C1", "AC50": "inactive"}
{"smiles": "CN(C)c1ncc2ncc(=O)n(CCC#N)c2n1", "AC50": "inactive"}
{"smiles": "COc1cc(-c2ccc(N=Nc3ccc4c(S(=O)(=O)O)cc(S(=O)(=O)O)c(N)c4c3O)c(OC)c2)ccc1N=Nc1ccc2c(S(=O)(=O)O)cc(S(=O)(=O)O)c(N)c2c1O", "AC50": "inactive"}
{"smiles": "CC(C)Oc1cccc(C(=O)NC(=S)N2CCN(c3ccc(C(F)(F)F)cc3[N+](=O)[O-])CC2)c1", "AC50": "inactive"}
{"smiles": "CC(C)OC(=O)C(CC(=O)O)N1CCOCC1", "note": "(stereo not given)", "AC50": "inactive"}
{"smiles": "Cn1c(N)nc2c(nc(OCc3ccccc3)n2[C@@H]2O[C@H](CO)[C@@H](O)[C@@H]2O)c1=O", "activity, negative = inhibition": "9.24% [at 11.4 µM]"}
{"smiles": "CC(=O)NNC(=O)CCC(=O)Nc1ccccc1", "AC50": "inactive"}
{"smiles": "Cc1ccc(N=Nc2c(N)[nH]n3c(=O)c4c(nc23)CCCC4)cc1", "AC50": "inactive"}
{"smiles": "O=C(CCCCCn1c(=S)[nH]c2cc3c(cc2c1=O)OCO3)N1CCN(C2CCCCC2)CC1", "AC50": "8.91 µM (active)"}
{"smiles": "CCC(CC)C(=O)Nc1cccc(/C(C)=N/NC(=O)c2c(Br)cnn2C)c1", "AC50": "inactive"}
{"smiles": "COCCn1c(=O)c(-c2cccc(Cl)c2)nc2cncnc21", "AC50": "inactive"}
{"smiles": "COc1ccc(C(=O)NN)cc1COc1ccc(Br)cc1", "AC50": "12.6 µM (active)"}
{"smiles": "COC(=O)CSC1=C(C#N)C(c2cccc(F)c2)CC(=O)N1", "note": "(stereo not given)", "AC50": "inactive"}
{"smiles": "CC(=O)/C(=C\\c1ccccc1F)C(=O)c1ccccc1", "activity, negative = inhibition": "-1.17% [at 11.4 µM]"}
{"smiles": "COc1ccccc1CN1CCC2(CC1)CCN(C(=O)c1cccn1C)CC2", "AC50": "3.98 µM (active)"}
{"smiles": "CCCCc1cc2ccccc2c(OCCN(C)C)n1", "AC50": "2 µM (active)"}
{"smiles": "Nc1cccc2cc(S(=O)(=O)Nc3ccc(C(=O)O)cc3)ccc12", "activity, negative = inhibition": "4.25% [at 11.4 µM]"}
{"smiles": "CCOC(=O)c1cnc(-n2nc(C)cc2C)nc1NCCO", "AC50": "inactive"}
{"smiles": "Cc1c2oc3c(C)ccc(C(=O)N[C@@H]4C(=O)N[C@@H](C(C)C)C(=O)N5CCC[C@@H]5C(=O)N(C)CC(=O)N(C)[C@@H](C(C)C)C(=O)O[C@H]4C)c3nc-2c(C(=O)N[C@@H]2C(=O)N[C@@H](C(C)C)C(=O)N3CCC[C@@H]3C(=O)N(C)CC(=O)N(C)[C@@H](C(C)C)C(=O)O[C@H]2C)c(N)c1=O", "note": "(I: [aThr]V[dP][Sar][NMeV] / II: [aThr]V[dP][Sar][NMeV]; ester I:1-I:C, II:1-II:C; linker I:N-II:N via Actinocin(9to1))", "AC50": "inactive"}
{"smiles": "COc1ccc(NC(=O)c2ccc(-n3cccn3)nc2)c(OC)c1", "AC50": "inactive"}
{"smiles": "CC[N+](CC)(CC(=O)Nc1c(C)cccc1C)Cc1ccccc1", "AC50": "0.00794 µM (active)"}
{"smiles": "COc1ccccc1CNc1ccnc(-c2ccc3c(c2)OCO3)n1", "AC50": "0.794 µM (active)"}
{"smiles": "NC(=O)OCC(COC(N)=O)c1ccccc1", "AC50": "0.794 µM (active)"}
{"smiles": "CCC(C)Nc1c([N+](=O)[O-])cc(C)cc1[N+](=O)[O-]", "note": "(stereo not given)", "AC50": "inactive"}
{"smiles": "COc1ccc(NC(=O)N2CC[C@@]3(CCCN(C(=O)c4ccc(OC)cc4)C3)C2)cc1", "AC50": "inactive"}
{"smiles": "CC(C)C(NC(=O)C1CCCCC1)C(=O)NC1CCN(Cc2ccccc2)CC1", "note": "(stereo not given)", "AC50": "inactive"}
{"smiles": "CCCCOC(=O)Nc1ccccc1C(=O)OC", "AC50": "inactive"}
{"smiles": "COC(=O)N/N=C\\C=C\\c1ccc2c(c1)OCO2", "AC50": "11.2 µM (active)"}
{"smiles": "COc1cc(C)ccc1OCCOc1cc(C)ccc1Cl", "AC50": "inactive"}
{"smiles": "O=C(NCc1nc2ccccc2[nH]1)[C@H]1C[C@@H]1[C@H](NP(=O)(c1ccccc1)c1ccccc1)c1ccccc1", "AC50": "inactive"}
{"smiles": "COC(=O)[C@@]1(Cc2ccc(F)cc2)[C@H]2c3cc(C(=O)N4CCCC4)n(Cc4c(CO)[nH]cc(C)c4=O)c3C[C@H]2CN1C(=O)c1ccccc1", "AC50": "12.6 µM (active)"}
{"smiles": "O=S(=O)(O)c1ccc2cc(N=Nc3cc(S(=O)(=O)O)c4cccnc4c3O)ccc2c1", "activity, negative = inhibition": "-2.47% [at 11.4 µM]"}
{"smiles": "CO[C@H]1[C@@H](OC(N)=O)[C@H](O)[C@@H](Oc2ccc3c(O)c(NC(=O)c4ccc(O)c(CC=C(C)C)c4)c(=O)oc3c2C)OC1(C)C", "AC50": "inactive"}
{"smiles": "CC(=O)C[C@H](c1ccc([N+](=O)[O-])cc1)c1c(O)c2ccccc2oc1=O", "activity, negative = inhibition": "0.38% [at 25.6 µM]"}
{"smiles": "CCC(CC)C(=O)c1c[nH]c(C(=O)NCCCN2CCOCC2)c1", "AC50": "inactive"}
{"smiles": "CN1CCN(c2ncc3nc(-c4cccs4)c(=O)n(C[C@H]4CCCO4)c3n2)CC1", "AC50": "inactive"}
{"smiles": "Clc1ccccc1-c1ccc2ncnc(N3CCNCC3)c2c1", "AC50": "inactive"}
{"smiles": "COc1ccccc1NC(=O)CSc1nc2ccccc2cc1Cc1ccccc1", "AC50": "inactive"}
{"smiles": "CCCCCCc1c(C[C@H](N)C(=O)O)o[nH]c1=O", "AC50": "inactive"}
{"smiles": "Cc1cccc(CNc2ncnc3ccc(-c4cccc(C#N)c4)cc23)c1", "AC50": "inactive"}
